Among the data in PMC4242493, “Sequence specificity incompletely defines the genome-wide occupancy of Myc” are binding signal values, retold here.

Whole data set: some 33,000 sequences, median “normalized occupancy” near 0.075, cut for the highest 2% near 0.095. The list comes from a sample in which the highest values are over-represented; it also holds similar and randomly drawn sequences.

The target of the test is MaxL homodimer (Homo sapiens, UniProt P61244 1-160). Briefly: universal protein-binding microarray (PBM); PBS-based mixture, 10 nM His-tagged protein dimer, 2% milk, 200 ng/uL BSA, 50 ng/uL salmon testes DNA, 0.02% TX-100; detection with Alexa 488 anti-His antibody;; high values mean tight binding. To be noted: protein: recombinant; tags: C-terminal His-tag (pET21a); chain copies: 2; dsDNA, one strand shown. The method in brief: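 His-tagged protein dimer at 10 nM was incubated on Agilent 4 x 44 K arrays with the 'all 10-mer' universal design. Bound protein was tagged with 10 ng/μL fluorophore-conjugated anti-His antibody, and arrays were scanned on a GenePix 4400A. Binding occupancy for each 8-mer is its fluorescence intensity normalised to the highest-ranked 8-mer's intensity.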
MaxL homodimer, sequence (P61244 whole entry): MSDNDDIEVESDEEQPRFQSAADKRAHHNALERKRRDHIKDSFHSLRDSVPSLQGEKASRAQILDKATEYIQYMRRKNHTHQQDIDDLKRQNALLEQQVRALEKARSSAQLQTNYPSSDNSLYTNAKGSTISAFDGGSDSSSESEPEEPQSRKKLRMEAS
With GCCGTGCA, the binding signal was found to be 0.0768 normalized occupancy. With ATCATGTG the figure was 0.137 normalized occupancy; with CACGGGGC, 0.0863 normalized occupancy. In the case of CTACCCCA, the binding signal stood at 0.0788 normalized occupancy.

As for ATGACATG, the binding signal turned out to be 0.0993 normalized occupancy. With TGATGGCA the figure was 0.08 normalized occupancy. The value for AATGGCAA was 0.0742 normalized occupancy. With GCACGAAA, the binding signal is 0.078 normalized occupancy. The value for ACCGTGCC was 0.0756 normalized occupancy; that for ACATGAGG was 0.108 normalized occupancy; that for GTCGTGCA was 0.0855 normalized occupancy. On to CACGTGGA, for which the binding signal was found to be 0.768 normalized occupancy. CGGCATGA: the binding signal amounted to 0.0962 normalized occupancy. With GGACGTGA the figure was 0.0764 normalized occupancy; with CCACGCAA, 0.0865 normalized occupancy. On to ATCACATC, for which the binding signal is 0.0862 normalized occupancy. For the sequence AGTCAGGC, the binding signal was found to be 0.0722 normalized occupancy.

In the case of GCACACAC, the binding signal was determined as 0.0907 normalized occupancy. The value for ACTTGTAG was 0.073 normalized occupancy; that for CACCATGA was 0.0873 normalized occupancy.

In the case of CCCACAAA, the binding signal was found to be 0.075 normalized occupancy. The value for GAGCGTGA was 0.0923 normalized occupancy; that for GACGTTAC was 0.0746 normalized occupancy; that for ACTTTGTC was 0.0738 normalized occupancy.

AACATGAA: the binding signal was 0.0878 normalized occupancy.

CTTCACCA: the binding signal came to 0.085 normalized occupancy. As for ACAACATG, the binding signal came to 0.0952 normalized occupancy. The value for ACATTTTG was 0.0837 normalized occupancy; that for CACATGAC was 0.129 normalized occupancy; that for GCTATACA was 0.0815 normalized occupancy. The value for AAGTGATT was 0.0761 normalized occupancy; that for ACAGGTGG was 0.0985 normalized occupancy.

For the sequence GAGCATAA, the binding signal is 0.0797 normalized occupancy. For CCACGCAC, the binding signal stood at 0.0964 normalized occupancy. The value for CCCACGGC was 0.0782 normalized occupancy; that for AAACGTAC was 0.074 normalized occupancy; that for ATATATGG was 0.0895 normalized occupancy. With GCCTGGCA the figure was 0.0722 normalized occupancy; with GATGGAAC, 0.0776 normalized occupancy. Take AGTGCTGC: the binding signal amounted to 0.072 normalized occupancy. Take CCTATGCG: the binding signal came out at 0.0749 normalized occupancy. As for ATATGCTC, the binding signal was 0.0928 normalized occupancy. The value for GATATGGC was 0.0846 normalized occupancy; that for CATGCTCA was 0.099 normalized occupancy.

Turning to AAACAAAG, the binding signal amounted to 0.0763 normalized occupancy.

As for ACGTGGCT, the binding signal turned out to be 0.101 normalized occupancy. With CGAGATGC the figure was 0.078 normalized occupancy. CGCATCTC: the binding signal stood at 0.0769 normalized occupancy. With CCGTGCAG, the binding signal worked out at 0.0778 normalized occupancy.

On to ACCCACGC, for which the binding signal came out at 0.105 normalized occupancy. With ATATGATC the figure was 0.0857 normalized occupancy; with CCTGTGAG, 0.0762 normalized occupancy. With AGAATGGA the figure was 0.0768 normalized occupancy; with CGCGCGAG, 0.0787 normalized occupancy. As to AGGTGTAG, the binding signal worked out at 0.0785 normalized occupancy. On to AGGCATCC, for which the binding signal amounted to 0.0757 normalized occupancy. The value for CGCTTGTA was 0.0739 normalized occupancy; that for CATGGGAC was 0.0894 normalized occupancy; that for ATTTGAGA was 0.0896 normalized occupancy. With CTCGTGGC the figure was 0.119 normalized occupancy; with AAACCACG, 0.0972 normalized occupancy. The value for ACCCTGCA was 0.0751 normalized occupancy. Regarding GGCATGCC, the binding signal is 0.0932 normalized occupancy. With CCGTGGTA, the binding signal was 0.0806 normalized occupancy. With CCTTAACC the figure was 0.0754 normalized occupancy; with GATGCATC, 0.0787 normalized occupancy.

As for GTGAGTGA, the binding signal was determined as 0.0775 normalized occupancy. With TACATACA the figure was 0.092 normalized occupancy. Regarding ACATGGAG, the binding signal is 0.0868 normalized occupancy. Regarding CCATAGGA, the binding signal stood at 0.0736 normalized occupancy.

As for CCATGCTA, the binding signal is 0.0945 normalized occupancy. For the sequence ATTGTAAC, the binding signal was determined as 0.0837 normalized occupancy. Turning to AATTAAGC, the binding signal turned out to be 0.0756 normalized occupancy. The value for AATTAATC was 0.0741 normalized occupancy. For AAATGTAG, the binding signal is 0.0793 normalized occupancy. With AACCACCA the figure was 0.0807 normalized occupancy; with ACCTCATC, 0.0736 normalized occupancy; with CACCCACA, 0.0789 normalized occupancy. On to GCACGTGA, for which the binding signal was determined as 0.36 normalized occupancy. Turning to ACGCACGC, the binding signal was found to be 0.109 normalized occupancy. For the sequence GACCACCA, the binding signal was determined as 0.0803 normalized occupancy. In the case of AGCATGCC, the binding signal amounted to 0.112 normalized occupancy. With CCGCGTGA the figure was 0.142 normalized occupancy.

For GGTTTGTA, the binding signal was determined as 0.0749 normalized occupancy. In the case of CATGTGTC, the binding signal stood at 0.125 normalized occupancy.

AATGTGAC: the binding signal was 0.0908 normalized occupancy. The value for AACATGGT was 0.0843 normalized occupancy. With CAGGCTGA the figure was 0.0746 normalized occupancy; with AAGGTTTA, 0.0757 normalized occupancy; with ACACGTAC, 0.0858 normalized occupancy.

Consider TCTTGTAA, for which the binding signal stood at 0.0718 normalized occupancy.

Take AGGCGTGC: the binding signal came to 0.0963 normalized occupancy. The value for ACACCACG was 0.0983 normalized occupancy; that for CTTAAGCA was 0.077 normalized occupancy; that for ATGCATTC was 0.0908 normalized occupancy.

AGCGTGCA: the binding signal is 0.108 normalized occupancy.

As to CCACACGC, the binding signal came to 0.0953 normalized occupancy. With CAATGAGC the figure was 0.074 normalized occupancy; with AGTCCCCC, 0.0801 normalized occupancy. With CACGTCCG the figure was 0.0797 normalized occupancy; with ACCGATAC, 0.075 normalized occupancy.

Turning to CACCTGGC, the binding signal came to 0.103 normalized occupancy.

As to CAAGTGTC, the binding signal worked out at 0.0772 normalized occupancy. Turning to AATCCACG, the binding signal was 0.0813 normalized occupancy. The value for ATGCGCAG was 0.0789 normalized occupancy; that for GCAAAGGA was 0.0773 normalized occupancy; that for AGGTGCAT was 0.0863 normalized occupancy.

CCACCTTC: the binding signal is 0.0757 normalized occupancy.

For the sequence CCATATAG, the binding signal stood at 0.087 normalized occupancy. For the sequence ACATGTGA, the binding signal is 0.166 normalized occupancy.

Consider ACACACAC, for which the binding signal was determined as 0.0915 normalized occupancy. For the sequence AGACGTGG, the binding signal was found to be 0.0819 normalized occupancy. With ACGCATGA, the binding signal worked out at 0.102 normalized occupancy. The value for CGCATTTC was 0.0783 normalized occupancy; that for GAGAAGGA was 0.0733 normalized occupancy; that for AATGCATT was 0.0797 normalized occupancy.

Regarding AAGATCTT, the binding signal is 0.0757 normalized occupancy. The value for CGCGTTTC was 0.0778 normalized occupancy; that for CCGCGAGG was 0.0805 normalized occupancy. With GAATTCTA the figure was 0.0768 normalized occupancy; with AAACTAAC, 0.0741 normalized occupancy. For the sequence CCTGCTAC, the binding signal is 0.0758 normalized occupancy. For CATATGAA, the binding signal is 0.088 normalized occupancy. With GAACATGC the figure was 0.089 normalized occupancy; with CAGTGATG, 0.0746 normalized occupancy; with CAACATTA, 0.0824 normalized occupancy. As for CGTGTGTC, the binding signal worked out at 0.0936 normalized occupancy. The value for AAGGCATG was 0.0988 normalized occupancy.

As for AAGTGGCT, the binding signal turned out to be 0.072 normalized occupancy. For ACATTTGA, the binding signal was 0.0788 normalized occupancy.

As for AAGGGGAC, the binding signal was found to be 0.0746 normalized occupancy.

Take CCGAACAA: the binding signal was 0.0756 normalized occupancy. Consider AGGACATA, for which the binding signal is 0.0758 normalized occupancy. The value for ATTCCATC was 0.0772 normalized occupancy; that for CATAAATC was 0.0857 normalized occupancy; that for CTCGTTTC was 0.0748 normalized occupancy. With AACATACG the figure was 0.0835 normalized occupancy; with CTGTGGAC, 0.0726 normalized occupancy; with GAAACGCC, 0.0758 normalized occupancy. As for ACGTGATC, the binding signal is 0.108 normalized occupancy. With AACACGTT the figure was 0.128 normalized occupancy. With AGCACGCG the figure was 0.156 normalized occupancy.

TCATGGGA: the binding signal was determined as 0.0807 normalized occupancy. The value for ATGCATCG was 0.0835 normalized occupancy; that for TGAGTTAA was 0.078 normalized occupancy.

For the sequence CCATGGAC, the binding signal was found to be 0.0837 normalized occupancy. AATGAGGA: the binding signal worked out at 0.0838 normalized occupancy. The value for AGAGCGTG was 0.0963 normalized occupancy. The value for CATAGGGG was 0.085 normalized occupancy; that for AGCGCGCG was 0.0841 normalized occupancy; that for CACGTTCC was 0.096 normalized occupancy.

In the case of AGGTGTAC, the binding signal amounted to 0.0803 normalized occupancy. The value for CTTCGCTA was 0.0727 normalized occupancy; that for CACATGGG was 0.166 normalized occupancy. The value for AAATATAC was 0.0881 normalized occupancy.

Take ATCACGCC: the binding signal was 0.0864 normalized occupancy.

With AACGCGGA, the binding signal came out at 0.0818 normalized occupancy. Consider CTGTGATC, for which the binding signal came out at 0.0728 normalized occupancy. With AGGCACAC the figure was 0.0801 normalized occupancy; with CCACACGA, 0.0959 normalized occupancy; with AACAACCA, 0.0769 normalized occupancy. AAAGCACT: the binding signal is 0.0757 normalized occupancy.

As for GCATGCTA, the binding signal was found to be 0.112 normalized occupancy. The value for AAGTGGAA was 0.072 normalized occupancy. Consider AGATTTGC, for which the binding signal is 0.0766 normalized occupancy. As to CGCATGAA, the binding signal worked out at 0.0861 normalized occupancy. With TCGTGGAA, the binding signal was found to be 0.0835 normalized occupancy. For AGTCACAT, the binding signal stood at 0.101 normalized occupancy.

As to AAATGTAT, the binding signal came to 0.0812 normalized occupancy. The value for CGTGCGTC was 0.0896 normalized occupancy; that for CCAGGTCG was 0.0731 normalized occupancy. Turning to ACCCACCG, the binding signal came to 0.0804 normalized occupancy. With ACTATGCG the figure was 0.0817 normalized occupancy; with ACCACGAT, 0.0936 normalized occupancy.
